# Results as given in the supplement of paper PMC6607015.
# Structures can show the parent of a compound that is named as a salt.
# Assays:
# Details in all cases: compound concentration in added solution (µM; 5 µl added to 20 µl cells): 10; 18 h
# A431 [1] = assay: LBPA endosome anti-LBPA integrated intensity (sum per cell), Z-score; higher = more LBPA staining
# In short: (§1)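 In duplicate 384-well imaging plates, 3,500 HeLa MZ or A431 cells in 20 µl per well were seeded onto 5 µl of 10 µM compound solution. The cells were incubated for 18 h, fixed in 4% PFA and stained with 6C4 anti-LBPA antibody, filipin, propidium iodide and CellTracker green before four 20× images were acquired per well. Values are AcuityXpress-normalised Z-scores of per-cell integrated LBPA or filipin intensity, obtained by MetaXpress segmentation over the whole cell or in LBPA endosomes.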
# HeLa MZ [2] = assay: as above
# In short: as §1
# A431 [3] = assay: whole-cell filipin (free cholesterol) integrated intensity, Z-score; higher = more cholesterol staining
# In short: as §1
# HeLa MZ [4] = assay: as above
# In short: as §1
# A431 [5] = assay: filipin (cholesterol) integrated intensity within LBPA endosomes, Z-score; higher = more cholesterol in LBPA endosomes
# In short: as §1
# HeLa MZ [6] = assay: as above
# In short: as §1
SMILES,LBPA endosome anti-LBPA integrated intensity (z-score) (A431 [1]),LBPA endosome anti-LBPA integrated intensity (z-score) (HeLa MZ [2]),whole-cell filipin (z-score) (A431 [3]),whole-cell filipin (z-score) (HeLa MZ [4]),filipin (z-score) (A431 [5]),filipin (z-score) (HeLa MZ [6])
O=P1(N(CCCl)CCCl)NCCCO1 (stereo not drawn) [Cyclophosphamide],-0.0725,1.02,0.399,0.209,-0.311,0.352
CC(=O)OC1CN2CCC1CC2 (stereo not drawn) [Aceclidine Hydrochloride],-0.622,-1.07,-0.642,0.0664,-0.61,-0.54
CCCCCC[C@H]1C(=O)O[C@H](C)[C@H](NC(=O)c2cccc(NC=O)c2O)C(=O)O[C@@H](C)[C@@H]1OC(=O)CC(C)C [Antimycin A],-0.868,-0.65,-0.217,-0.804,-0.854,-0.994
C(#CCN1CCCC1)CN1CCCC1 [Tremorine dihydrochloride],-0.282,0.485,-0.922,-0.198,-0.368,0.452
CC(C)[N+](C)(CCC(C(N)=O)(c1ccccc1)c1ccccc1)C(C)C [Isopropamide iodide],-0.212,0.0469,0.00888,-0.577,-0.389,-0.451
C[C@]12N[C@H](Cc3ccccc31)c1ccccc12 [Dizocilpine maleate],-0.337,0.113,-0.302,-0.304,-0.361,-0.275
O=C(CCCN1CCC(n2c(=O)[nH]c3ccccc32)CC1)c1ccc(F)cc1 [Benperidol],2.05,1.55,2.2,1.83,2.28,1.91
c1ccc2c(c1)OCC(C1=NCCN1)O2 (stereo not drawn) [Idazoxan hydrochloride],-0.313,0.376,-0.115,-0.982,-0.462,-0.278
C[C@]12CCC(=O)C=C1CC[C@@H]1[C@@H]2C(=O)C[C@]2(C)C(=O)CC[C@@H]12 [Adrenosterone],0.667,1.59,1.61,2.01,1,0.731
CCN[C@@H](C)Cc1cccc(C(F)(F)F)c1 [Dexfenfluramine hydrochloride],-0.18,-0.965,-0.95,-0.721,-0.444,-0.703
C=C1CC[C@@]2(O)[C@H]3Cc4ccc(O)c5c4[C@@]2(CCN3CC2CC2)[C@H]1O5 [Nalmefene hydrochloride],-0.278,0.776,-0.193,-0.0735,-0.304,0.0741
C[C@@H]1CC[C@H]2[C@@H](C)C(=O)O[C@@H]3O[C@@]4(C)CC[C@@H]1[C@]32OO4 [Artemisinin],-0.479,0.63,-0.6,0.161,-0.503,-0.315
CNC(C)(C)Cc1ccccc1 [Mephentermine hemisulfate],-0.473,-0.965,-0.48,-0.125,-0.471,-0.403
S=C(NC1CCCCC1)N1CCC(c2cnc[nH]2)CC1 [Thioperamide maleate],2.17,2.24,-0.0418,0.0454,0.0582,0.431
O=C(NCNC(=O)NC1C(=O)NC(=O)N1CO)NC1C(=O)NC(=O)N1CO (stereo not drawn) [Imidurea],-0.433,0.0233,-0.35,-0.63,-0.459,-0.511
CC(C)(C)NCC(O)c1cc(Cl)c(N)c(Cl)c1 (stereo not drawn) [Clenbuterol hydrochloride],0.0925,0.441,-0.358,-0.387,-0.383,-0.295
OC(c1ccccc1)(c1ccccc1)C1CCNCC1 [Azacyclonol],-0.397,-0.253,-0.445,-0.666,-0.198,0.228
CC(CCc1ccccc1)NC(C)C(O)c1ccc(O)cc1 (stereo not drawn) [Nylidrin],0.233,1.33,0.218,-0.109,-0.121,0.184
CC(C)c1cccc(C(C)C)c1O [Propofol],-0.483,-0.0677,-0.406,-0.391,-0.506,-0.548
CC(=O)O[C@H]1C[C@@H]2CC[C@@H]3[C@H](CC[C@@]4(C)[C@H]3C[C@H]([N+]3(C)CCCCC3)[C@@H]4OC(C)=O)[C@@]2(C)C[C@@H]1[N+]1(C)CCCCC1 [Pancuronium bromide],-0.551,-0.744,0.0171,-0.166,-0.527,-0.532
CN1[C@@H]2CC[C@H]1C[C@@H](OC(=O)[C@H](CO)c1ccccc1)C2 [Hyoscyamine (L)],-0.717,-1.24,-0.954,-0.599,-0.664,-0.33
CCn1cc(C(=O)O)c(=O)c2cc3c(cc21)OCO3 [Oxolinic acid],-0.55,-0.225,-0.848,-0.638,-0.512,-0.645
COc1cccc(C2(O)CCCCC2CN(C)C)c1 (stereo not drawn) [Tramadol hydrochloride],-0.437,0.543,-0.062,-0.487,-0.403,-0.176
O=[N+]([O-])O[C@@H]1CO[C@H]2[C@@H]1OC[C@@H]2O [Isosorbide mononitrate],-0.416,-0.118,0.0855,-0.408,-0.35,-0.464
O=C1CC[C@@]2(O)[C@H]3Cc4ccc(O)c5c4[C@@]2(CCN3CC2CC2)[C@H]1O5 [Naltrexone hydrochloride dihydrate],-0.577,-0.427,-0.831,-1,-0.48,-0.466

SMILES,LBPA endosome anti-LBPA integrated intensity (z-score) (A431 [1]),LBPA endosome anti-LBPA integrated intensity (z-score) (HeLa MZ [2]),whole-cell filipin (z-score) (A431 [3]),whole-cell filipin (z-score) (HeLa MZ [4]),filipin (z-score) (A431 [5]),filipin (z-score) (HeLa MZ [6])
CC(Cc1ccc(O)cc1)NCC(O)c1cc(O)cc(O)c1 (stereo not drawn) [Fenoterol hydrobromide],-0.386,0.00712,-0.429,-0.631,-0.574,-0.584
CC(N)C(O)c1ccccc1 (stereo not drawn) [Phenylpropanolamine hydrochloride],-0.541,-1.1,-0.689,-0.0866,-0.502,-0.451
O[C@@H]1CCCC[C@H]1N1CCC(c2ccccc2)CC1 [L(-)-vesamicol hydrochloride],-0.173,1.21,0.21,0.285,-0.268,-0.0101
"NCC(CC(=O)O)c1ccc(Cl)cc1 (racemic) [Baclofen (R,S)]",-0.529,-1.07,-1.03,-0.783,-0.513,-0.613
CC(Cc1ccccc1)NCCC(c1ccccc1)c1ccccc1 (stereo not drawn) [Prenylamine lactate],,1.19,,1.27,,2.44
CO[C@]12C[C@@H](COC(=O)c3cncc(Br)c3)CN(C)[C@@H]1Cc1cn(C)c3cccc2c13 [Nicergoline],3.54,1.32,3.37,-0.0724,3.09,0.446
CCC(=O)O[C@@](Cc1ccccc1)(c1ccccc1)[C@@H](C)CN(C)C [Levopropoxyphene napsylate],-0.308,-0.465,0.489,0.709,0.194,-0.129
Fc1ccc(C(OCCN2CCN(CCCc3ccccc3)CC2)c2ccc(F)cc2)cc1,3.21,,1.65,,2.65,
CCOC(=O)c1cncn1[C@H](C)c1ccccc1 [Etomidate],-0.611,-1.14,-0.618,-0.784,-0.487,-0.672
CC[C@@]1([C@@H]2O[C@@H]([C@H]3O[C@@](O)(CO)[C@H](C)C[C@@H]3C)C[C@@H]2C)CC[C@H]([C@]2(C)CC[C@]3(C[C@H](O)[C@@H](C)[C@@H]([C@@H](C)[C@@H](OC)[C@H](C)C(=O)O)O3)O2)O1 [Monensin sodium salt],,-0.505,,-1.99,,0.206
O=c1[nH]c2ccccc2n1CCCN1CCC(n2c(=O)[nH]c3cc(Cl)ccc32)CC1 [Domperidone],2.25,1.92,2.16,2.38,2.09,2.01
COc1ccc(CCN2CCC(Nc3nc4ccccc4n3Cc3ccc(F)cc3)CC2)cc1 [Astemizole],,-0.627,,-1.11,,2.12
C[N+]12CCC(CC1)C(OC(=O)C(O)(c1ccccc1)c1ccccc1)C2 (stereo not drawn) [Clidinium bromide],-0.478,-0.195,-0.441,-0.644,-0.455,-0.364
CN1C(=O)CCS(=O)(=O)C1c1ccc(Cl)cc1 (stereo not drawn) [Chlormezanone],-0.579,-0.715,-0.534,0.0972,-0.511,-0.314
COc1ccc(Cc2nccc3cc(OC)c(OC)cc23)cc1OC [Papaverine hydrochloride],-0.662,0.0558,-0.685,-0.814,-0.607,-0.356
C=C(C)[C@@H]1[C@H]2OC(=O)[C@@H]1[C@]1(O)C[C@H]3O[C@]34C(=O)O[C@H]2[C@]14C [Picrotoxinin],-0.582,-0.88,-0.718,-0.469,-0.448,-0.32
CCN(C(C)=O)c1cccc(-c2ccnc3c(C#N)cnn23)c1 [Zaleplon],-0.486,-0.0487,-0.573,-0.909,-0.493,-0.507
C[C@]12CC[C@H]3[C@@H](CCC4=CC(=O)CC[C@@H]43)[C@@H]1CC[C@@H]2O [Nandrolone],-0.352,0.296,-0.14,-0.437,-0.296,-0.508
Oc1ccc2c3c1O[C@H]1[C@@H](O)CC[C@@]4(O)[C@@H](C2)N(CC2CCC2)CC[C@]314 [Nalbuphine hydrochloride],-0.515,-0.32,-0.797,-0.749,-0.572,-0.371
CCN(C)C(=O)Oc1cccc([C@H](C)N(C)C)c1 [Rivastigmine],-0.438,-0.457,0.162,1.82,-0.375,-0.164
NC(=O)CN1CCCC1=O [Piracetam],-0.558,-0.0728,-0.653,-0.301,-0.56,-0.514
C#CCN(C)[C@H](C)Cc1ccccc1 [Selegiline hydrochloride],-0.688,-1.62,-0.708,-0.332,-0.535,-0.657
C[C@]12Cc3c[nH]nc3C[C@@H]1CC[C@@H]1[C@@H]2CC[C@@]2(C)[C@H]1CC[C@]2(C)O [Stanozolol],0.154,1.15,0.353,-0.167,0.0473,-0.12
CCCN1C[C@H](CSC)C[C@@H]2c3cccc4[nH]cc(c34)C[C@H]21 [Pergolide mesylate],2.35,1.89,-0.261,-0.788,0.495,0.499
NC(=O)C[S+]([O-])C(c1ccccc1)c1ccccc1 (stereo not drawn) [Modafinil],-0.574,-0.833,-0.743,-0.382,-0.532,-0.453
